# Pf growth 96h: P. falciparum growth inhibition at 96 hour, primary screen for plastid delayed-death inhibitors; P. falciparum luciferase reporter growth, 96 h; Potency, µM (titrated, usually from 28.7 µM), for the others: at the top dose activity change, negative = inhibition, usual class: inhibitors; 320,000 compounds, 6.9% hits; note: potency is the fitted concentration of half-maximal effect; % is set by controls: 0 for no effect and ±100 for the full control effect
#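 Erythrocytes infected with luciferase-expressing P. falciparum were dispensed at 2% hematocrit and 0.05% parasitemia (final), then incubated with compounds 96 hours at 37 C in 5% CO2. Luminescence after detection reagent addition reported growth.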
# HCV inh: blocks hepatitis C virus. Huh7.5.1 HCVcc-Cre infection, luciferase reporter, 44 h. Potency, µM (top dose mostly 41.8 µM), for inactives: at the top dose activity change, negative = inhibition, hits mostly inhibitors. 340,000 compounds, 3.4% hits; note: potency is the fitted concentration of half-maximal effect; % is set by controls: 0 for no effect and ±100 for the full control effect
#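 Infectious HCV cell culture screen: compound-treated cells (1,000/well, pre-plated 4 h) are infected with HCVcc-Cre at roughly 0.5 moi and grown 44 h. Infection is quantified by luciferase signal after 15 min substrate incubation at room temperature.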
# Shiga toxin inh: blocks Shiga toxin action in Vero cells; Vero cells, Shiga toxin protein synthesis inhibition reporter; inhibition, % at 38.7 µM; 290,000 compounds, 9.2% hits; in the data active = inhibition mostly above about 28%, no sharp cut-off; inactive = mostly below about 43%; note: 0% is about no effect
# Pf growth 48h: P. falciparum growth inhibition at 48 hours (one generation) | P. falciparum luciferase growth in erythrocytes, 48 h | Potency, µM (highest dose often 28.7 µM), without a hit: top-dose activity change, negative = inhibition, hits mostly inhibitors | 310,000 compounds, 5.9% hits | AID 504832; note: potency is the fitted concentration of half-maximal effect; % is set by controls: 0 for no effect and ±100 for the full control effect
#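 Here the parasites carry a stable luciferase gene and grow inside erythrocytes in Albumax-based RPMI medium with compound for one erythrocytic cycle. Activity is scored as loss of luminescent signal.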
# CHX counter: affects cycloheximide protein synthesis inhibition readout, counter-screen; cell reporter, cycloheximide protein synthesis inhibition counterscreen; max response, %; 300,000 compounds, 12% hits; AID 2314; in the data active = max response mostly above about 13%, no sharp cut-off; inactive = mostly below about 14%; note: read at 38.3 µM for the half of the compounds with a filed dose; 0% is about no effect
# HCMV inh: human cytomegalovirus inhibition. AID 1259415. activity change, negative = inhibition, % at 57.5 µM. HFF cells, HCMV-luciferase reporter, 72 h; stronger effect = lower value. 410,000 compounds, 4.5% hits; in the data active = activity change below about -60%; inconclusive = no clear call, values can overlap the other calls; inactive = above about -39%; note: % is set by controls: 0 for no effect and ±100 for the full control effect
#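 Human foreskin fibroblasts infected with luciferase-reporter HCMV at MOI 1 PFU/cell, compounds at two doses. Luciferase measured 72 h post infection; normalized to buffer-only basal and Salinomycin (10uM) controls.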
# Starred values were filed as active, the others as inactive; ? = inconclusive; · = no result given; [ ] = remark or other dose. This is a sample that favours compounds with a hit; in the whole collection about 21% have one here. Unless noted, calls come from the whole dose curve; as a rule, active = well fitted inhibition curve with a large enough effect; inconclusive = small, poorly fitted or top-dose-only effect, or another doubt; inactive = no such curve, though single readings can be large or run the other way.
SMILES,Pf growth 96h,HCV inh,Shiga toxin inh,Pf growth 48h,CHX counter,HCMV inh
CCCc1cc(C(=O)Nc2nccs2)cs1,·,?,60.0*,0.0%,57.2*,46.7
Cc1nnc(NC(=O)CSc2ccc([N+](=O)[O-])cn2)s1,-4.5%,7.8%,-6.6,11.3%,-1.1,34.7
Cc1ccc(N(C(=O)c2csnn2)C(C(=O)NC2CCCCC2)c2cccnc2)cc1C (stereo not drawn),20.2%,-4.1%,-1.4,?,-2.8,-14.2
C/C(=N\NC(=O)c1ccc(O)cc1)c1ccc(N2CCOCC2)cc1,51.0%,11.4%,30.2,48.3%,2.2,-27.7
CC(C)c1cccc(C2=CC(=O)C[C@H](c3ccc4c(c3)OCO4)C2)c1,8.28µM*,?,·,13.1µM*,·,-16.4
Cc1ccccc1-n1ncc(C(C)NC(=O)c2ccccc2)c1C (stereo not drawn),12.1%,?,44.2,14.6%,35.5*,-32.9
Cc1ccc(NC(=O)/C(C#N)=C/c2ccsc2)c(C)c1,?,13.4%,101.8*,?,43.4*,-32.6
Cc1ccc(C2=N/C(=C/c3cccs3)C(=O)N2Nc2ccccc2)cc1,·,11.2µM*,21.9,?,9.0,-5.7
NC(=S)N=Nc1ccc(NN=C(N)N)cc1,?,-29.0%,1.5,1.2µM*,-2.0,68.3
CCc1nc2ccc(C(=O)N3CCN(CC)CC3)cc2nc1CC,?,9.2%,2.6,25.7%,-3.2,31.9
COc1ccc(-n2nc(C(=O)NCC(=O)N3CCC(C)CC3)c3ccccc3c2=O)cc1,50.7%,-4.9%,47.8*,?,32.7*,25.1
CCOC(=O)N1CCN(C(=O)C2CCC(=O)N(CCCN3CCCC3=O)C2)CC1 (stereo not drawn),-27.0%,2.3%,16.7,3.8%,-2.1,51.1
COc1cc(/C=N/N2CCN(c3ccccc3OC)CC2)ccc1OC(C)=O,-17.6%,12.3%,·,-5.0%,18.5*,10.7
Cc1cccc(C(=O)N2CCN(c3ccccn3)CC2)c1,-23.5%,22.9%,-5.7,-9.2%,2.1,-7.6
O=C(Cc1ccccc1)Nc1ccc(SC(F)F)cc1,0.0%,?,35.2,123.3%,40.9*,94.9
Cc1ccccc1C(=O)NCCc1nnc(SCC(=O)Nc2nc(-c3ccccc3)cs2)n1C,13.1µM*,-2.6%,-3.3,-3.5%,-0.4,32.1
CCCCSc1nc(N)nc2c1ncn2C1OC(CO)C(O)C1O (stereo not drawn),·,-18.6%,·,·,·,-15.2
CC(C)CCNC(=O)c1csc2c1CCCCC2,-11.7%,0.6%,55.1*,22.6%,46.9*,3.4
COc1ccc(N2CCN(c3cc(C)c4cccc(C)c4n3)CC2)cc1,?,-6.4%,-7.3,-17.7%,-8.5,-73.7*
Cc1ccccc1CN1C(=O)c2ccccc2C1c1nnnn1C(C)C (stereo not drawn),·,·,·,·,·,-6.3
Cc1ccc(OCC(O)CN2CCCC2)cc1 (stereo not drawn),?,21.1%,25.8,2.0%,2.0,-16.6
CCN1C(=O)/C(=c2\sc3nc(=O)c(Cc4ccccc4)nn3c2=O)c2ccccc21,30.2%,-0.3%,22.3,3.9%,-1.5,5.9
Cc1cc(O)c2c(C)c(CC(=O)NCc3ccccc3Cl)c(=O)oc2c1,·,·,·,·,·,-4.3

# Screening data deposited in PubChem BioAssay by National Center for Advancing Translational Sciences (NCATS).
